Bioassay records (PubChem)
This is a sample that favours compounds with a hit; in the whole collection about 20% have one here.
Cycloheximide cs = affects cycloheximide protein synthesis inhibition readout, counter-screen. cell reporter, cycloheximide protein synthesis inhibition counterscreen. max response, %. 300,000 tested, 12% active; in the data active = max response mostly above about 13%, no sharp cut-off; inactive = mostly below about 14%; note: read at 38.3 µM for the half of the compounds with a filed dose; 0% is about no effect
Pf growth 48h = inhibits P. falciparum growth in the first generation, 48 h; P. falciparum luciferase growth in erythrocytes, 48 h; Potency, µM (highest dose often 28.7 µM), for inactives: at the highest dose activity change, negative = inhibition, most hits filed as inhibitors; 310,000 tested, 5.9% active; AID 504832; note: potency is the fitted concentration of half-maximal effect; % is set by controls: 0 for no effect and ±100 for the full control effect
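Luciferase-expressing parasites in RBCs, 2% Hct / 0.1% parasitemia final; RPMI 1640 + 0.5% Albumax; 37 C, 5% CO2, one generation; luminescence read-out, lower signal = inhibition.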
HCMV antiviral = inhibitors of human cytomegalovirus; 410,000 tested, 4.5% active; activity change, negative = inhibition, % at 57.5 µM; AID 1259415; HFF cells, HCMV-luciferase reporter, 72 h; hits give low values; in the data active = activity change below about -60%; inconclusive = no clear call, values can overlap the other calls; inactive = above about -39%; note: % is set by controls: 0 for no effect and ±100 for the full control effect
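After 16 h attachment at 37C, HFF cells received test compound and HCMV-luciferase (1 PFU/cell); reporter luminescence read 72 h later, data normalized against buffer-only and known inhibitor Salinomycin.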
Pf growth 96h = inhibits malaria parasite growth, 96 h; P. falciparum luciferase reporter growth, 96 h; Potency, µM (top dose mostly 28.7 µM), for the others: at the highest dose activity change, negative = inhibition, actives largely listed as inhibitors; 320,000 tested, 6.9% active; note: potency is the fitted concentration of half-maximal effect; % is set by controls: 0 for no effect and ±100 for the full control effect
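Infected RBCs, 2% Hct / 0.05% parasitemia final; luciferase-reporter P. falciparum; cpd 96 h, 37 C, 5% CO2; luciferase detection reagent; luminescence.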
Shiga inhibitor = blocks Shiga toxin action in Vero cells; Vero cells, Shiga toxin protein synthesis inhibition reporter; inhibition, % at 38.7 µM; 290,000 tested, 9.2% active; in the data active = inhibition mostly above about 28%, no sharp cut-off; inactive = mostly below about 43%; note: 0% is about no effect
* = called active by the depositor. Unless noted, calls come from the whole dose curve; as a rule, active = well fitted inhibition curve with a large enough effect; inconclusive = small, poorly fitted or top-dose-only effect, or another doubt; inactive = no such curve, though single readings can be large or run the other way.

For Cc1cc(NC(=O)CSc2nnc(C)o2)no1 the results were Cycloheximide cs -2.5, Pf growth 48h -13.1%, HCMV antiviral -11.6, Pf growth 96h 159.8% and Shiga inhibitor 3.1.
Screening Cc1cccc(NC(=O)c2ccc(NCC3CCCO3)c([N+](=O)[O-])c2)c1 (stereo unspecified) returned Cycloheximide cs 18.9*, Pf growth 48h 5.5%, HCMV antiviral 16.9, Pf growth 96h inconclusive and Shiga inhibitor 1.5.
`FC(F)(F)c1cccc(NC(=S)Nc2ccc(Cl)c(Cl)c2)c1` gave Cycloheximide cs 7.1, Pf growth 48h -0.2%, HCMV antiviral 6.3, Pf growth 96h 8.28µM* and Shiga inhibitor -1.5.
CCOc1cc(C(=O)Nc2ccc(-c3nnc4n3CCCCC4)cc2)cc(OCC)c1OCC was read as HCMV antiviral -6.0.
CCOC(=O)C1=C(C)NC(C)=C(C(=O)OCC)C1/C=C/c1ccccc1 was read as Cycloheximide cs 1.7, Pf growth 48h inconclusive, HCMV antiviral -19.2, Pf growth 96h inconclusive and Shiga inhibitor 8.8.
COc1ccc(Cl)cc1N(CC(=O)NCC(C)C)S(=O)(=O)c1ccc(C)c([N+](=O)[O-])c1 was read as Cycloheximide cs 1.2, Pf growth 48h -11.6%, HCMV antiviral 4.0, Pf growth 96h 9.28µM* and Shiga inhibitor -14.3.
`Cc1ccc(-c2noc(CN3CCOCC3)n2)cc1` gave Cycloheximide cs 38.8*, Pf growth 48h 86.7%, HCMV antiviral 83.8, Pf growth 96h 52.9% and Shiga inhibitor 76.5*.
`COc1cc(/C=N/NC(=S)Nc2cccc(Cl)c2C)ccc1OCC(=O)N1CC(C)OC(C)C1` (stereo unspecified) gave Cycloheximide cs 4.3, Pf growth 48h 9.28µM*, HCMV antiviral -32.8, Pf growth 96h inconclusive and Shiga inhibitor -2.3.
CCn1ccnc1CN(C)Cc1nc(-c2ccc(C(=O)OC)cc2)no1 was read as Cycloheximide cs 11.0, Pf growth 48h 22.4%, HCMV antiviral -30.2, Pf growth 96h 0.8% and Shiga inhibitor 16.2.
Screening COCCCn1c(C)cc(C(=O)CN2c3cccc4cccc(c34)S2(=O)=O)c1C returned Pf growth 48h inconclusive, HCMV antiviral 15.0 and Pf growth 96h inconclusive.
CCCS(=O)(=O)N1CC(=O)N(c2cccc(F)c2)C(C)(C(=O)NC2CCCCCC2)C1 (stereo unspecified) was read as HCMV antiviral 0.0.
Screening CCn1c(/C=N/Nc2ccc(C(=O)O)cc2)nc2ccccc21 returned Cycloheximide cs -2.5, Pf growth 48h 50.1%, HCMV antiviral 52.7, Pf growth 96h -67.3% and Shiga inhibitor -13.7.
O=C(COc1ccccc1)Nc1ccccc1N1CCCCC1 was read as Cycloheximide cs -1.7, Pf growth 48h inconclusive, HCMV antiviral inconclusive, Pf growth 96h 3.8% and Shiga inhibitor -17.3.
For CCCc1c(C(=O)NNc2ccccc2OC)cnn1-c1ccccc1 the results were Cycloheximide cs 23.5*, Pf growth 48h inconclusive, HCMV antiviral 33.5, Pf growth 96h 9.28µM* and Shiga inhibitor 40.9*.
`CCCCNC(=O)NNC(=O)c1ccoc1C` gave Cycloheximide cs 53.2*, Pf growth 48h inconclusive, HCMV antiviral 58.1, Pf growth 96h inconclusive and Shiga inhibitor 61.7*.
O=C(Nc1ccccc1C(F)(F)F)c1cnccn1 was read as Cycloheximide cs 1.8, Pf growth 48h 28.3%, HCMV antiviral -6.7, Pf growth 96h -1.7% and Shiga inhibitor -20.2.
`CC(=O)Oc1cc(OC(C)=O)c2c(=O)c(-c3ccc4c(c3)OCCCO4)c(C)oc2c1` gave Cycloheximide cs 8.3*, Pf growth 48h -28.8%, HCMV antiviral 2.4, Pf growth 96h -9.3% and Shiga inhibitor 16.0.
CNC(=O)CSc1nnc(-c2ccc3c(c2)OCO3)n1C was read as Cycloheximide cs 8.2, Pf growth 48h 11.5%, HCMV antiviral -22.3, Pf growth 96h 29.1% and Shiga inhibitor -7.2.
Screening COc1cc(N)c(Cl)cc1Cl returned Cycloheximide cs -2.1, Pf growth 48h -1.9%, HCMV antiviral -27.4, Pf growth 96h 9.3% and Shiga inhibitor -5.0.
`CCc1ccc(NC(=O)CC2C(=O)N(c3ccc(C)cc3)C(=O)N2C2CC2)cc1` (stereo unspecified) gave Cycloheximide cs -0.3, Pf growth 48h inconclusive, HCMV antiviral -27.5, Pf growth 96h inconclusive and Shiga inhibitor -1.7.
`CCN(CC)CCOc1ccc(Cc2ccccc2)cc1` gave Pf growth 48h inconclusive and Pf growth 96h -3.8%.
For CC(C)(OC(=O)c1ccc(F)cc1)c1cc2ccccc2c(=O)o1 the results were Pf growth 48h 0.9%, HCMV antiviral 15.6 and Pf growth 96h 35.3%.
`O=C(Nc1cnc2sccn2c1=O)c1ccccc1Cl` gave Cycloheximide cs 39.8*, Pf growth 48h 130.6%, HCMV antiviral 41.6, Pf growth 96h -19.3% and Shiga inhibitor 65.0.
`O=C(CNC(=O)c1ccc2c(c1)S(=O)(=O)N=C1CCCCCN12)Nc1ccc(F)c(F)c1` gave Pf growth 48h 10.4µM*, HCMV antiviral -15.5 and Pf growth 96h inconclusive.
For O=[n+]1cc(-c2cccc3ccccc23)n([O-])c2c1CCC2 the results were Cycloheximide cs 8.6, HCMV antiviral -2.5, Pf growth 96h 0.0% and Shiga inhibitor -18.4.
NC(=S)N=Nc1c(O)[nH]c2ccccc12 was read as Cycloheximide cs -5.0, Pf growth 48h 44.6%, HCMV antiviral -13.6, Pf growth 96h inconclusive and Shiga inhibitor -1.9.
`COc1cc([N+](=O)[O-])ccc1NC(=O)CC1SC(=Nc2ccc(F)cc2)N(CCC2=CCCCC2)C1=O` (stereo unspecified) gave Cycloheximide cs 2.5, Pf growth 48h inconclusive, HCMV antiviral -98.7*, Pf growth 96h 1.85µM* and Shiga inhibitor -10.7.
For COc1cc(NC(=O)c2ccc3snnc3c2)cc(OC)c1 the results were Cycloheximide cs 28.6*, Pf growth 48h 71.5%, HCMV antiviral 86.5, Pf growth 96h 73.1% and Shiga inhibitor 23.0.
Cc1ccccc1-c1noc(-c2ccccc2F)n1 was read as Cycloheximide cs 35.6*, HCMV antiviral 112.7, Pf growth 96h 371.3% and Shiga inhibitor 68.0*.
Screening Cc1ccc(CNC(=O)C2CCN(c3nn4cc(-c5ccc(F)cc5)nc4s3)CC2)cc1 returned HCMV antiviral 0.0.
O=C(O)c1ccc2c(=O)[nH]c(CCl)nc2c1 was read as Cycloheximide cs 0.3, Pf growth 48h inconclusive, HCMV antiviral 15.6, Pf growth 96h 13.1µM* and Shiga inhibitor -4.8.
CN(CC1CCOCC1)C(=O)CC1C(=O)NCCN1Cc1cccc(C(F)(F)F)c1 (stereo unspecified) was read as Cycloheximide cs -0.5, Pf growth 48h inconclusive, HCMV antiviral -16.8, Pf growth 96h -14.3% and Shiga inhibitor 2.8.
COc1ccc(C(=O)NCC(=O)c2ccccc2)cc1 was read as Cycloheximide cs 36.4*, Pf growth 48h 279.0%, HCMV antiviral 59.8 and Pf growth 96h 17.4%.
